# Giardia killer: Giardia lamblia killing. Giardia lamblia trophozoite viability. activity change, % at 7.66 µM, hits read low. hit rate 0.15% among 340,000. AID 540267; in the data active means activity change below about -80%; inconclusive means between about -30% and that limit;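 further: parasites exposed to compound for two days anaerobically before the ATP read; on the % scale 0 is the no-effect control and ±100 the full control effect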
#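 Media and compound were dispensed first, then trophozoites at 100 cells/well; plates sat 48 hrs at 37 deg C without oxygen before ATP luminescence reagent was added and read after 15-30 min at room temperature.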
# VP16 counter: Gal4-VP16 reporter inhibition counter-screen. Potency, µM (titrated, usually from 53.6 µM), without a hit: top-dose activity, negative = inhibition, actives largely listed as inhibitors. hit rate 3.5% among 310,000. AID 2546. Drosophila S2 Gal4-VP16 UAS-luciferase, luminescence, 20 h;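 further: Gal4-VP16 expression switched on by copper sulfate through the metallothionein promoter; potency means the concentration at half of the fitted maximal effect; on the % scale 0 is the no-effect control and ±100 the full control effect; nearly all actives have a fitted effect of over 50% in size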
# SW480 rereplic: DNA re-replication induction in SW480 cells. Potency, µM (series often up to 46.1 µM), for inactives: top-dose re-replication activation, actives largely listed as activators. SW480 DNA re-replication, Hoechst DNA content imaging, 48 h. hit rate 1.8% among 340,000; further: potency means the concentration at half of the fitted maximal effect; % of control where 0% means no effect; nearly all actives have a fitted effect of over 55% in size
#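 Image-based read-out: total Hoechst fluorescence of nuclei (405 nm excitation, 500-530 nm emission), with hits raising the fraction of high-intensity nuclei. SW480 colon cells incubated 48 hr with compounds at 37 C.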
# RORg inh: blocks mouse ROR gamma transcriptional activity | Potency, µM (titrated, usually from 53.6 µM), for inactives: at the top dose activity change, negative = inhibition, most hits filed as inhibitors | hit rate 5.4% among 310,000 | Drosophila S2 Gal4-RORgamma UAS-luciferase reporter, 20 h | P51450; further: potency means the concentration at half of the fitted maximal effect; on the % scale 0 is the no-effect control and ±100 the full control effect; nearly all actives have a fitted effect of over 60% in size
# Target sequence (P51450 whole entry, looked up, the tested form may be a part): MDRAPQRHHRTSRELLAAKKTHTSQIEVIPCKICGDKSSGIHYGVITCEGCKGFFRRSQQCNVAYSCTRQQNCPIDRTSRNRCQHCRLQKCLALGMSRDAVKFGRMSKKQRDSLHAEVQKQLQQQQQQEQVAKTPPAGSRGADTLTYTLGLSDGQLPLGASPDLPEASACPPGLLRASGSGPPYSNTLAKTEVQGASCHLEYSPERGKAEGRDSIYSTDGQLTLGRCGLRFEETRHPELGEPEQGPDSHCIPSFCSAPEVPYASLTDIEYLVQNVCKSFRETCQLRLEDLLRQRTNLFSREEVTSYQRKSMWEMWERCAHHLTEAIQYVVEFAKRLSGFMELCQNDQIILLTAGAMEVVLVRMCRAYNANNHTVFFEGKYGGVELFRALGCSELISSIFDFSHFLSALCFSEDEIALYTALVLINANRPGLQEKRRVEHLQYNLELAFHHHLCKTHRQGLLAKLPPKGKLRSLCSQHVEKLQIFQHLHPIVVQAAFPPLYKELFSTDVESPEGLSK
#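 Drosophila S2 cells stably expressing Gal4-DBD/mouse RORγ fusion under metallothionein promoter plus UAS-luciferase; compound 1 h, then 700 uM CuSO4 induction for 20 h at ambient temperature; inhibition read as reduced luminescence.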
# MCF10A rereplic: induces DNA re-replication in MCF 10a normal breast cells | MCF 10A DNA re-replication, Hoechst nuclear intensity, 48 h | Potency, µM (highest dose often 46.1 µM), for inactives: top-dose activity, positive = re-replication, usual class: activators | hit rate 2.9% among 350,000; further: potency means the concentration at half of the fitted maximal effect; % of control where 0% means no effect; nearly all actives have a fitted effect of over 50% in size
# Chronic BCR inh: chronic active BCR signaling inhibition; ABC-DLBCL IkBa-CBG/CBR reporter, luminescence ratio, 4 h; hit rate 0.05% among 340,000; Potency, µM (titrated, usually from 46.1 µM), for inactives: top-dose activity change, negative = inhibition, usual class: inhibitors; active means well fitted inhibition curve with a large enough effect in the signal ratio, with a control signal flat, not every such curve was filed as active; inconclusive means small, poorly fitted or top-dose-only effect, or effect the other way, or a change in a side signal; the % refers to the signal ratio;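 further: potency means the concentration at half of the fitted maximal effect; plate controls were basal doxycycline-induced cells for no effect and cells given 10 µM MG132 for full effect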
#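 Compounds up to 46 uM were incubated four hours with TMD8 cells whose green CBG68 luciferase is fused to IkappaBalpha; red CBR luminescence normalised the signal, and concentration-effect curves were fitted to fusion, red and ratio data.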
# * = called active by the depositor; ? = inconclusive; nt = no result shown; ! = not confirmed by another sample; [ ] = dose if it differs, or a comment. In the library only some 8.3% were active in any assay of this set; here they are far more common. Unless noted, the call rests on the fitted dose curve; in most records, active means well fitted curve in the direction sought with a large enough effect; inconclusive means small, poorly fitted or top-dose-only effect, or another doubt; inactive means no such curve, though single readings can be large; an effect the other way counts as inactive or inconclusive.
SMILES,Giardia killer,VP16 counter,SW480 rereplic,RORg inh,MCF10A rereplic,Chronic BCR inh
Cc1ccc2[nH]c3c(c2c1)CN(C(=O)CN1C[C@H]2C[C@@H](C1)c1cccc(=O)n1C2)CC3,5,5%,4.1µM*,15%,-58%,0%
CC(CCC(=O)O)C1CCC2C3C(=O)C[C@@H]4CC(=O)CC[C@@]4(C)C3CC(=O)[C@]12C (stereo not given in full),nt,9%,?,-19%,10%,nt
CCCCC/C=C\C/C=C\C/C=C\C/C=C\CCCC(=O)NCCCl,nt,-21%,nt,-42%,nt,nt
Clc1cccc2ccccc12,nt,1%,nt,-19%,nt,nt
COc1cc(CNC(=O)CCCC/C=C/C(C)C)ccc1O,-23,-12%,29%,?,2%,1%
O=P(O)(O)COc1ccccc1O,0,3%,4.6µM*,0%[10 µM],?,-2%
O=C1c2ccccc2C(=O)c2ccccc21,nt,2%,3%,-8%[10 µM],0%,nt
Cc1occc1C(=O)Nc1ccccc1,nt,4%,nt,35%,nt,nt
CCC(=NC1CC1)c1c(O)n(C2CCCCC2)c(=O)[nH]c1=O,-12,27%,-13%,26%,3%,3%
O=c1[nH]c(=O)n(Cc2ccccc2Cl)c(O)c1/C=C1/C=CC=N1,9,-6%,15µM*,49%,6.5µM*,?
CCn1c(P(C)(=O)O)nc2ccccc21,-26,-1%,-6%,-1%,4%,1%
C=CCn1c(=O)c(C=Nc2c(OC)cccc2[N+](=O)[O-])c(O)n(CCCC)c1=O,5,-6%,?,?,7.3µM*,-2%
O=C(CCl)Nc1nccs1,29,13µM*,16µM*,?,?,-22%
OCC(Br)(Br)Br,nt,-6%,nt,-5%,nt,nt
CCOc1ccc(NC(=O)C2C(C(=O)O)C3(Cl)C(Cl)=C(Cl)C2(Cl)C3(Cl)Cl)cc1 (stereo not given),-17,-13%,-19%,10%,?,21%
C=C1N2CCC(CC2)C1(O)c1ccc(C)cc1 (stereo not given),-10,-4%,-4%,1%,5%,?
CC(C)[C@H](NC(=O)[C@H](CCC(=O)O)NC(=O)[C@H](Cc1ccccc1)NC(=O)[C@@H](C)NC(=O)[C@@H](N)Cc1ccc(O)cc1)C(=O)N[C@H](C(=O)NCC(N)=O)C(C)C,nt,5%,nt,1%,nt,nt
Cc1nn(-c2ccccc2)c2c1P(=O)(O)/C(=C1\N(C)c3ccccc3C1(C)C)C=N2,13,-12%,7%,9%,12µM*,3%
S=C(Nc1ccccc1)N1CCN(c2ccccn2)CC1,10,-3%,-9%,?,-7%,6%
COc1ccc(/C=N/NC(=O)c2ccoc2C)cc1COc1c(C)cccc1C,20,?,?,11µM*,7.1µM*,?
Nc1c(C(=O)NCc2ccco2)c2nc3ccccc3nc2n1Cc1ccc(F)cc1,-7,20%,?,-39%,3.7µM*,?
CCCCCn1c(=O)c(C(=O)Nc2ncccc2C)c(O)c2ccccc21,-13,8.9µM*,?,8.9µM*,2%,0%
C=C(CO)CC1CC(O)[C@]2(C)OC3CC4OC5C[C@]6(C)O[C@]7(C)CCC8OC9C[C@]%10(C)OC%11C(C)=CC(=O)OC%11CC%10OC9C[C@@H](C)C8OC7CC6O[C@]5(C)C/C=C\C4OC3CC2O1 (stereo not given in full),-7,-5%,-2%,-16%,-5%,nt
O=S(=O)(CCN1CCN(c2ccccn2)CC1)c1ccc(Cl)cc1Cl,8,8%,3%,-3%,?,3%
COc1ccc(Cn2c(N)c(C(=O)NCc3ccco3)c3nc4ccccc4nc32)cc1,2,-9%,2.3µM*,?,10µM*,?
SMILES,Giardia killer,VP16 counter,SW480 rereplic,RORg inh,MCF10A rereplic,Chronic BCR inh
COc1c(C)cc(C(=O)C2CCCN(Cc3cccc(C)n3)C2)cc1C (stereo not given),6,13µM*,-117%,2.2µM*,27%,-5%
COc1nn(-c2ccccc2)c(=O)c(Cl)c1Cl,1,11µM*,2.9µM*,?,3.7µM*,?
Cc1ccc2c(c1)C1CN(C)CCC1N2C(=O)c1ccccc1NS(=O)(=O)c1cccc(C(F)(F)F)c1 (stereo not given),-14,-7%,9%,-9%,?,13%
COc1ccc(C2=NCC(=S)Nc3ccc(Cl)cc32)cc1OC,3,nt,0%,nt,5%,nt
CCN(CC)c1ccc(N=Cc2c(O)n(Cc3ccccc3)c(=O)[nH]c2=O)cc1,-11,-17%,0.52µM*!,-3%,?,1%
Cc1cccc(CN2CCCC(C(=O)c3ccc4c(c3)OCO4)C2)n1 (stereo not given),-5,13µM*,6%,3.2µM*,?,-30%
COCCN1C(=O)NC(=O)/C(=C\c2ccc(F)cc2)C1=O,1,-6%,-5%,19%,5.2µM*,?
CC1=C(O)C(=O)C=C2C1=CC=C1[C@]2(C)CC[C@@]2(C)C3C[C@](C)(C(=O)O)CC[C@@]3(C)CC[C@@]12C (stereo not given in full),nt,?,nt,3.2µM*,nt,nt
C[C@@H]1O[C@@H](OC2CC(O)C3(CO)C4C(CCC3(O)C2)C2(O)CCC(C3=CC(=O)OC3)C2(C)C[C@H]4O)[C@H](O)[C@H](O)[C@H]1O (stereo not given in full),nt,-7%,nt,12%,nt,nt
Cc1ccnc(NC(=O)CCCc2ccc(N(CCCl)CCCl)cc2)n1,-5,nt,?,nt,?,nt
O=C(c1ccc2c(=O)n(Cc3ccc4c(c3)OCO4)c(=S)[nH]c2c1)N1CCC2(CC1)OCCO2,-8,?,-4%,13µM*,-2%,-3%
CN1C[C@@H](C(=O)N[C@@]2(C)O[C@]3(O)C4CCCN4C(=O)[C@@H](Cc4ccccc4)N3C2=O)C=C2c3cccc4[nH]cc(c34)C[C@@H]21 (stereo not given in full),nt,6%,nt,15%,nt,nt
C[C@@H]1C[C@@H]([C@H](O)CC2CC(=O)NC(=O)C2)C(=O)[C@@H](C)C1,-82*,0.0089µM*!,-9%,0.32µM*!,?,?
C=C(C)C(=O)CP(=O)(OCC)OCC,nt,5%,nt,?,nt,nt
COc1cc(NS(=O)(=O)c2ccc3c(c2)oc(=O)n3C)cc(OC)c1OC,?,?,21µM*,?,?,-26%
CCC1OC2(C)C(O)C(/C=C/C=C/C=C/c3oc(=O)cc(OC)c3C)OC1(C)C2OC(C)=O (stereo not given),nt,nt,nt,0.04µM*,nt,nt
CCCC1(CCC)C(=O)NC(=NCc2ccccc2)NC1=O,-8,-3%,?,1%,?,?
COc1cc(C)c(CN2CC=C(c3ccc(F)cc3)CC2)cc1C,1,-9%,1%,2%[1.91 µM],?,13%
c1cc[n+]2c(c1)-c1cccc[n+]1CC2,nt,-6%,nt,-27%,nt,nt
CC1=C/C(=N\NC(=S)NCCc2ccccc2)CC(C)(C)C1,-11,?,6%,0.5µM*,?,?
COc1cccc(C(=O)C2CCCN(Cc3cccc(C)n3)C2)c1 (stereo not given),-5,14µM*,-3%,?,15%,?
